Data on twelve compounds can be found in PubChem BioAssay.

Activity calls are given as the source filed them.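 Rule for the calls, unless noted: active = inhibition above 50%, about 3 SD of the validation set; inactive = the rest.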

Assay [1] can be described thus: reduced mouse 2C T cell binding to pMHC/ICAM-1 vesicles – MLPCN validation set, flow cytometry, LFA-1/ICAM-1 modulator project, pilot screen (AID 2523;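 active = response below a set limit, under 55% cells CD8-positive and vesicle-bound, and CD8 cells' 90th-percentile brightness under 279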;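 for vesicle binding response: mean PE anti-B7-1 fluorescence of CD8+ cells relative to row control; 100% = QL9-loaded vesicles with DMSO vehicle in the same plate row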). The note with it: 2C mouse CD8+ T cells, at 7 µM, stronger effect = lower value; double positive events: measured here: CD8+/vesicle+ event percentage. (A flow cytometer gives signals particle by particle.)
Assay [2] addresses Integrin beta-1 (Homo sapiens) + Integrin alpha-4 (Homo sapiens) (UniProt P13612+P05556). The experiment in a line: alpha4beta1 integrin LIBS antibody binding reduction – U937 cells, HUTS-21 mAb, flow cytometry, validation set, VLA-4 allosteric modulator project, pilot screen (AID 2674).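 Note: antibody binding induced by the VLA-4 ligand LDV present at three times its Kd; 0% = LDV ligand with antibody and no compound and 100% = antibody without LDV.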 Conditions: HUTS-21 LIBS mAb binding, at 6.7 µM, stronger effect = higher value, binding induced by LDV ligand.

Assay [3] is described as follows: calorie-restriction mimetic ROS inhibitors, yeast – validation compound set, pilot screen (AID 2706;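 active = superoxide response below 65% of plate, a cut near 3 SD across the whole screen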;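 note: yeast exposed to compound for one week at 30 degrees C before staining; 100% = mean of all compound wells on the same plate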). Conditions: S. cerevisiae aging, superoxide DHE fluorescence; at 10 µM, stronger effect = lower value.
In assay [4] the target is Beta-adrenergic receptor kinase 1 (Homo sapiens) (UniProt P25098). The experiment in a line: GRK2 binders displacing RNA aptamer, biochemical, validation, human GRK2, bead flow cytometry (AID 488806;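 active = aptamer binding inhibition above 30%, about 3 SD of noise from non-fluorescent compounds; inactive = inhibition at or below 30%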). The note with it: bead-bound GRK2, FAM-aptamer displacement, at 10 µM, stronger effect = higher value.
Chain of Beta-adrenergic receptor kinase 1 (Homo sapiens) (P25098 whole entry, looked up): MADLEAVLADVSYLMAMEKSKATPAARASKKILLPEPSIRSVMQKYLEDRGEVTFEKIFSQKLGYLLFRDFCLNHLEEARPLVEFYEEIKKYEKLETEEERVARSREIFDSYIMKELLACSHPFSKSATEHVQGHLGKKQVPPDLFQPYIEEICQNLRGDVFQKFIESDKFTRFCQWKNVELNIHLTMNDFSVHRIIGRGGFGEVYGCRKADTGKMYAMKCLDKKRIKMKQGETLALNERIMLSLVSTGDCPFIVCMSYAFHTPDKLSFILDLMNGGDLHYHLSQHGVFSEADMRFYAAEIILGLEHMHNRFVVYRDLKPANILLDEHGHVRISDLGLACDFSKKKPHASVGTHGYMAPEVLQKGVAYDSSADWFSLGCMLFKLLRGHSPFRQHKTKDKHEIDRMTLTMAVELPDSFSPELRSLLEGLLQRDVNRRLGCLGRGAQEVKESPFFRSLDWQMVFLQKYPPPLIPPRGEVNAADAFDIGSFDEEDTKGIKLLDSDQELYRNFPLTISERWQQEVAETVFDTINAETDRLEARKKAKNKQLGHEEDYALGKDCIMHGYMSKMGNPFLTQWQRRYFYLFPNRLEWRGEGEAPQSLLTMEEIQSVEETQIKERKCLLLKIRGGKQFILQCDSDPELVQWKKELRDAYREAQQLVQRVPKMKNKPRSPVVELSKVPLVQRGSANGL
In assay [5] the target is Beta-2 adrenergic receptor (Homo sapiens) (UniProt P07550). Put plainly: agonist-induced loss of surface beta2AR – cell-based, FAP fluorogen, flow cytometry, validation set, pilot screen (AID 504459;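 active = percent response above 42, roughly 3 SD of non-fluorescent test compounds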;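 note: agonist-driven loss of surface beta2AR via internalization measured by FAP dye flow cytometry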). The note with it: Am2.2-beta2AR cells, at 10 µM, stronger effect = higher value.
Chain of Beta-2 adrenergic receptor (Homo sapiens) (P07550 whole entry, looked up): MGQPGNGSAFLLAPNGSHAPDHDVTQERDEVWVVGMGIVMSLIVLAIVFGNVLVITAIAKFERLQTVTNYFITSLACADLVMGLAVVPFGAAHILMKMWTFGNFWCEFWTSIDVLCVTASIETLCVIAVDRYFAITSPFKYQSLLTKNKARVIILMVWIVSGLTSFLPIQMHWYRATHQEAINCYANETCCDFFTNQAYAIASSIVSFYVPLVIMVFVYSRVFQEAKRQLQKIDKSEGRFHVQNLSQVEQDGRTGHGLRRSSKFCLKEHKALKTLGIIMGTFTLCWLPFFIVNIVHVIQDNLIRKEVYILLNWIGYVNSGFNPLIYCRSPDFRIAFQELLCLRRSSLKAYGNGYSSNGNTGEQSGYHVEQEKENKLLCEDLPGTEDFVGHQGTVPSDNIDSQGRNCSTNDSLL
Assay [6] deals with AP-2 complex subunit beta (Homo sapiens) (UniProt P63010). The experiment in a line: beta-arrestin/AP2 interaction blockers – biochemical, validation set, GST-AP2 beads, flow cytometry, pilot screen (AID 504541;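 active = inhibition above 54%, about 3 SD of non-fluorescent compounds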;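 note: AP2 carries R879A mutation and is captured from E. coli lysate; bead-bound FITC arrestin peptide fluorescence measuring arrestin peptide binding to AP2; 0% = DMSO wells and 100% = excess unlabeled arrestin peptide control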). The note with it: FITC arrestin peptide, at 10 µM, stronger effect = higher value, AP2 beta2 appendage fragment, R879A mutant.
Chain of AP-2 complex subunit beta (Homo sapiens) (P63010 whole entry, looked up, the tested form may be a part, one chain of several): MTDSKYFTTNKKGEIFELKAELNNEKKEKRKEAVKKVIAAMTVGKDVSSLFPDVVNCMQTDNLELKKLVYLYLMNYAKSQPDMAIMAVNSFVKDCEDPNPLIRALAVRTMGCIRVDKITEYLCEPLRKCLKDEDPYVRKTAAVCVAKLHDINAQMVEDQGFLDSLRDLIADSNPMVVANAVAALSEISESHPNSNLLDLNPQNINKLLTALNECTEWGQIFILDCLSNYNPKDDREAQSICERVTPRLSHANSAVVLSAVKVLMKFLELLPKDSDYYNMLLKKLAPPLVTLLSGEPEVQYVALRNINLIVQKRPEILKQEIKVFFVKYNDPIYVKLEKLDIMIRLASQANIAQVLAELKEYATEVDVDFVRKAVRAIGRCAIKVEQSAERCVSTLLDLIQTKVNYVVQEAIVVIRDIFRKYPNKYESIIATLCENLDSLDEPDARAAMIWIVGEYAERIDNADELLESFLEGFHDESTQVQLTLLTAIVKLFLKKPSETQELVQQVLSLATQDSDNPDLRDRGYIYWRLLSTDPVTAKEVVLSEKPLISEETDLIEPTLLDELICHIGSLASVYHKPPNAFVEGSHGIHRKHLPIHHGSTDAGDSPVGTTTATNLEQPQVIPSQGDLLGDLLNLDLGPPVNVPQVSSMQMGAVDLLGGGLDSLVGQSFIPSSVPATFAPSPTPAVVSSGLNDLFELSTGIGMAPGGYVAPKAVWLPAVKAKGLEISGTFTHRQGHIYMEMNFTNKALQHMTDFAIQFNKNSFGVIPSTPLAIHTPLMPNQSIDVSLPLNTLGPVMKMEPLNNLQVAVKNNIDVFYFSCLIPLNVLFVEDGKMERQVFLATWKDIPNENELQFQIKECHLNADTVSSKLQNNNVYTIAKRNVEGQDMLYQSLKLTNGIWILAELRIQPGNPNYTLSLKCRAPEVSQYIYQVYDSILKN
Assay [7] in a line: cytosolic pH regulators acting via V-ATPase – S. cerevisiae, pHLuorin, HTS validation (AID 504600; in the data active = response above about 15%;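 note: plate controls were DMSO for no effect and reference compound for full effect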). Conditions: V-ATPase proton transport, at 10 µM, stronger effect = higher value.
The test system of assay [8] is anti-desmoglein-3 scFv antibody binding to human DSG3. The experiment in a line: blockers of pathogenic pemphigus antibody–desmoglein-3 binding – biochemical, validation compound set, bead-based, flow cytometry, pilot screen (AID 588368;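 active = binding below the plate cutoff, the plate median minus 3 SD, with a reading above zero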;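 note: signal is the median channel fluorescence of bead-bound GFP antibody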). The note with it: Protein G beads, DSG3-Fc, scFv-GFP binding, at 10 µM, stronger effect = lower value.
A short description of assay [9]: Nile Red efflux blockade in pump-expressing yeast – validation compound set, multiplex, phenotypic, pilot screen (AID 588506;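 active = efflux inhibition above 0.42, the validation set average plus 4 SD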;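 note: Nile Red retained in cells so higher fluorescence means more efflux inhibition; 0 = negative control wells and 1 = enniatin B 25 µM full block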). The note with it: S. cerevisiae pump-expressing triplex, Nile Red efflux flow cytometry; at 10 µM; stronger effect = higher value; the pumps come from Candida albicans.
Assay [10] has as its target ATP-binding cassette sub-family B member 6 (Homo sapiens) (UniProt Q9NP58). Put plainly: blockers of ABCB6-driven porphyrin uptake – K562-ABCB6 cells, flow cytometry, validation set, pilot screen (AID 588550;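 active = inhibition above the screen-wide mean plus 3 SD, about 51%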;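 note: 0% = DMSO wells and 100% = benzethonium chloride 70 µM positive control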). Conditions: K562-ABCB6 porphyrin accumulation, 1 h, at 10 µM, stronger effect = higher value.
Assay [11] is described as follows: AML differentiation inducers, ER-HoxA9 marrow cells – cell-based, GFP/MAC1 double positive, flow cytometry, validation set, primary screen (AID 588685;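 active = differentiation response of at least 50%, scaled between solvent and reference control, from cells with both markers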;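 note: compound exposure lasts four days before antibody staining and flow analysis; 0% = DMSO wells and 100% = 5 µM fulvestrant positive control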). The note with it: stronger effect = higher value, normalized: vehicle 0, fulvestrant 100.

Chain of ATP-binding cassette sub-family B member 6 (Homo sapiens) (Q9NP58 whole entry, looked up): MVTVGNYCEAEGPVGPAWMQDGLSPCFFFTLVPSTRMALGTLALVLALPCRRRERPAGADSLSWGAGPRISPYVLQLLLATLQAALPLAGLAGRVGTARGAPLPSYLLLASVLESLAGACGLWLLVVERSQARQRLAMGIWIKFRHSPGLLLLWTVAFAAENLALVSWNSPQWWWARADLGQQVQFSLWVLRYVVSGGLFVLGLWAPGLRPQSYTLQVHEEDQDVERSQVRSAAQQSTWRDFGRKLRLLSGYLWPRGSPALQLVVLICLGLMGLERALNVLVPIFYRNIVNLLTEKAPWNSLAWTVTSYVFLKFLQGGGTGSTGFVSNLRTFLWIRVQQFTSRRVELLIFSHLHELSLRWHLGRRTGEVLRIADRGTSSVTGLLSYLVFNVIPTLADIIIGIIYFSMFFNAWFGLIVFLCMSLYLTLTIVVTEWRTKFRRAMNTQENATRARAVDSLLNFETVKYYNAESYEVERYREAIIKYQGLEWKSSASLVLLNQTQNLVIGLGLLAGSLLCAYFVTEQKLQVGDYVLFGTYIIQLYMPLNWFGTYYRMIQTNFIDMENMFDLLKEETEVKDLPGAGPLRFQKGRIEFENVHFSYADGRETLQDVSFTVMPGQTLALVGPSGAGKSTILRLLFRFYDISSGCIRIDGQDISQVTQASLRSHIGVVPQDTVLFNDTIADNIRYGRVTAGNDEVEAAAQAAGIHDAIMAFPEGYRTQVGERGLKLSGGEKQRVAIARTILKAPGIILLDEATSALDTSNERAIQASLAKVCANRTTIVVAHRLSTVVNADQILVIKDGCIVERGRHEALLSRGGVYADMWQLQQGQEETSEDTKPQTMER
Chain of Integrin beta-1 (Homo sapiens) + Integrin alpha-4 (Homo sapiens) (P05556 whole entry, looked up): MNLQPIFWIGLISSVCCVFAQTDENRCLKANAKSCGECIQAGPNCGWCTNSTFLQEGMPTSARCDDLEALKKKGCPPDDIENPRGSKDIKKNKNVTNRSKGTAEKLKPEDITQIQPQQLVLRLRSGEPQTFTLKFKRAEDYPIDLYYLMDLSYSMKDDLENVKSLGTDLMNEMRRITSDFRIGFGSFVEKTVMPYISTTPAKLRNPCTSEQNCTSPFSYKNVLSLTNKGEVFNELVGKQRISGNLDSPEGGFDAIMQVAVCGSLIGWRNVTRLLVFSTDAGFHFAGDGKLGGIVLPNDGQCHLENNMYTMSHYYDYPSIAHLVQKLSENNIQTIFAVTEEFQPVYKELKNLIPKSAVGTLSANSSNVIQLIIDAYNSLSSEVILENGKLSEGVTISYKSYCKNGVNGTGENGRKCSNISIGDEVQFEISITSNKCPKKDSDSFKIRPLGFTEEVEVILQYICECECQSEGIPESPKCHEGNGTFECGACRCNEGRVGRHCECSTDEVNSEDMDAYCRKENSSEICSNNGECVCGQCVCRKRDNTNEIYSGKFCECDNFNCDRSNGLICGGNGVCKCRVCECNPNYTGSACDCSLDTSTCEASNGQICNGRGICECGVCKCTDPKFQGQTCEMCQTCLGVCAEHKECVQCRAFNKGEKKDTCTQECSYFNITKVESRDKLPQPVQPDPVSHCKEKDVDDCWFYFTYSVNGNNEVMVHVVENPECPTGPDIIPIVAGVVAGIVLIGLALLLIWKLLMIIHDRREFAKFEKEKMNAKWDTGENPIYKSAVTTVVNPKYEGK
Chain of Integrin beta-1 (Homo sapiens) + Integrin alpha-4 (Homo sapiens) (P13612 whole entry, looked up): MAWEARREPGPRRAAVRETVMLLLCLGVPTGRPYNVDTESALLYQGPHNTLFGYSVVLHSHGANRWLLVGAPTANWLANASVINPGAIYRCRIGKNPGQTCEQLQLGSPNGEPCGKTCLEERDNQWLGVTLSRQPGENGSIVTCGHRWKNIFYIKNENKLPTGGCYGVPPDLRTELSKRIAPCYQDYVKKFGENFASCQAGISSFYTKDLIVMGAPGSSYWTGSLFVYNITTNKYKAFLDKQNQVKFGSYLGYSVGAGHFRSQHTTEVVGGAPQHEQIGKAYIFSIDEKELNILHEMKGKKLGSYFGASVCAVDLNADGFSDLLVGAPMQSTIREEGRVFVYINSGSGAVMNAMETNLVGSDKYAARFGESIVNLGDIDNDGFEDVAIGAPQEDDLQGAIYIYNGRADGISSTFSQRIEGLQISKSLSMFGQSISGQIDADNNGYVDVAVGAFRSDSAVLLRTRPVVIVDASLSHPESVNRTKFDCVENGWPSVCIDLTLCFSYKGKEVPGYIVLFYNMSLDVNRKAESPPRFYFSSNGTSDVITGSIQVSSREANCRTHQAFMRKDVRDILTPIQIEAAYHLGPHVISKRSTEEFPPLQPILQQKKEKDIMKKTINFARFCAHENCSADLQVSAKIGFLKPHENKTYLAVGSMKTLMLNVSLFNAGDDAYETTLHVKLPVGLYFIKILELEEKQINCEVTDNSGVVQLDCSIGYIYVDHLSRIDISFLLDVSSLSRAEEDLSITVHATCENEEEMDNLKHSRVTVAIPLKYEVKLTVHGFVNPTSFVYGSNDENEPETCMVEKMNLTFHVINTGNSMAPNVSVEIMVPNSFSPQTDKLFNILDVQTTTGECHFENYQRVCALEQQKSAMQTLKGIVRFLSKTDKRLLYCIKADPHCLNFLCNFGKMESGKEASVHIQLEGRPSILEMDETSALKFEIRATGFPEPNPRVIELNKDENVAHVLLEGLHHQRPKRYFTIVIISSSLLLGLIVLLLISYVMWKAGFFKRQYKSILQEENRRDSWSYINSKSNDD

One may read the inhibition as the change of the read-out against control, counted positive when it falls. In [1], `Cc1ccc(C(=O)N2CC3(C(C)C)CN(C(=O)c4ccc(C)cc4)CC(C(C)C)(C2)C3=O)cc1` yielded a double positive events of 59.7%. Also, in assay [1], the vesicle binding response was 224% (inactive). Besides, the results for the inhibition in [2], in [6] and in [10] were -30.5% (inactive), 14.1% (inactive) and 5% (inactive), respectively. Further, in assay [3], the superoxide response (% of plate) was 97.1% (inactive). Moreover, in assay [4], the aptamer binding inhibition is 3% (inactive). Further, the response in assay [5] was 24.4% (inactive); in assay [7] it was -0.93% (inactive). In assay [8], the binding (% of control) is 99.1% (inactive). Moreover, in assay [9], the efflux inhibition (fraction of control) is 0.76 (active). Moreover, in assay [11], the differentiation response was 7.2% (inactive).

In assay [1], `O=C(/C=C/c1ccc2c(c1)OCO2)c1ccccn1` gave a double positive events of 60.4%. Besides, the vesicle binding response in assay [1] is 181% (inactive). Further, the values for the inhibition in [2], in assay [6] and in [10] were 4.84% (inactive), -13% (inactive) and -8% (inactive), respectively. In assay [3], the superoxide response (% of plate) was 89.8% (inactive). For the same compound, in assay [4], the aptamer binding inhibition is 1% (inactive). The response in assay [5] is -23.4% (inactive); in assay [7], -4.66% (inactive). Besides, in assay [8], the binding (% of control) is 102% (inactive). Also, in assay [9], the efflux inhibition (fraction of control) is 0 (inactive). The differentiation response in assay [11] is -5.97% (inactive).

`COc1cc(NC(=O)N[C@@H](Cc2ccccc2)C(=O)O)cc(OC)c1`: in [1], the double positive events was found to be 62.8%. Moreover, the vesicle binding response in [1] is 221% (inactive). The inhibition was 9.1% (inactive) in assay [2], -3.53% (inactive) in assay [6] and 2% (inactive) in [10]. Besides, in assay [3], the superoxide response (% of plate) was 106% (inactive). The aptamer binding inhibition in assay [4] is 3% (inactive). In addition, the results for the response in assay [5] and in [7] were -10.8% (inactive) and 22.2% (active), respectively. Also, the binding (% of control) in assay [8] is 105% (inactive). The efflux inhibition (fraction of control) in [9] is -0.09 (inactive). Further, the differentiation response in assay [11] was 0.92% (inactive).

`CN1CCc2cccc3c2[C@@H]1Cc1ccc(O)c(O)c1-3` registered a double positive events in assay [1] of 61%. The vesicle binding response in [1] is 194% (inactive). Besides, the values for the inhibition in [2], in [6] and in [10] were -38.6% (inactive), 6.55% (inactive) and -20% (inactive), respectively. Moreover, the superoxide response (% of plate) in assay [3] is 93.1% (inactive). The aptamer binding inhibition in [4] is 11% (inactive). The response is 26.8% (inactive) in assay [5] and -9.4% (inactive) in assay [7]. In [8], the binding (% of control) was 100% (inactive). For the same compound, the efflux inhibition (fraction of control) in assay [9] is -0.09 (inactive). In assay [11], the differentiation response is 5.85% (inactive).

Consider `COc1ccc(S(=O)(=O)NC(Cc2cnc[nH]2)C(=O)O)cc1` (centres undefined), for which the double positive events in assay [1] is 49.4%. Further, in [1], the vesicle binding response was 8.1% (active). For the same compound, the inhibition in assay [2] was 9.13% (inactive); in [6], -1% (inactive); in assay [10], -19% (inactive). Besides, the superoxide response (% of plate) in assay [3] was 100% (inactive). In [4], the aptamer binding inhibition is 1% (inactive). Further, the response is -7.36% (inactive) in assay [5] and 1.95% (inactive) in assay [7]. For the same compound, the binding (% of control) in [8] was 99.1% (inactive). For the same compound, the efflux inhibition (fraction of control) in [9] was -0.35 (inactive). For the same compound, the differentiation response in [11] is -20% (inactive).

Consider `COc1cc2c(cc1O)CC[C@@H]1[C@@H]2CC[C@]2(C)[C@@H](O)CC[C@@H]12`, for which, in assay [1], the double positive events was 58.8%. Also, the vesicle binding response in assay [1] is 139% (inactive). The inhibition in assay [2] was 44.9% (inactive); in assay [6] it was -5.34% (inactive); in assay [10], -1% (inactive). For the same compound, the superoxide response (% of plate) in assay [3] was 112% (inactive). Besides, the aptamer binding inhibition in assay [4] was -7% (inactive). For the same compound, the response is -10.9% (inactive) in [5] and -4.33% (inactive) in assay [7]. The binding (% of control) in assay [8] is 106% (inactive). In assay [9], the efflux inhibition (fraction of control) was 0.04 (inactive). Besides, the differentiation response in assay [11] is -9.91% (inactive).

In assay [1], `COc1ccc(C)cc1S(=O)(=O)Nc1ccc(F)cc1` registered a double positive events of 64.5%. In addition, the vesicle binding response in assay [1] is 172% (inactive). Also, the values for the inhibition in [2], in assay [6] and in assay [10] were 5.61% (inactive), 2.42% (inactive) and 17% (inactive), respectively. The superoxide response (% of plate) in assay [3] was 98.8% (inactive). Moreover, in assay [4], the aptamer binding inhibition is 1% (inactive). Further, the response in assay [5] was 0.44% (inactive); in assay [7], -2.48% (inactive). For the same compound, in assay [8], the binding (% of control) is 102% (inactive). Also, the efflux inhibition (fraction of control) in assay [9] is 0.06 (inactive). Besides, in assay [11], the differentiation response is -3.11% (inactive).

Compound `COc1ccc(C(=O)NC(=O)NC2(C(Cl)(Cl)Cl)OCCO2)cc1` yielded a double positive events in assay [1] of 60.6%. Besides, in assay [1], the vesicle binding response was 214% (inactive). Moreover, the figures for the inhibition in assay [2], in [6] and in assay [10] were -21.6% (inactive), 13.5% (inactive) and 9% (inactive), respectively. For the same compound, the superoxide response (% of plate) in [3] is 86.9% (inactive). Further, the aptamer binding inhibition in [4] is 4% (inactive). The response is -20.1% (inactive) in assay [5] and -0.88% (inactive) in assay [7]. Also, the binding (% of control) in assay [8] was 94.7% (inactive). Further, in assay [9], the efflux inhibition (fraction of control) is 0.12 (inactive). The differentiation response in assay [11] was -2.03% (inactive).

`COc1ccc(Cl)cc1C(=O)NCCc1ccc(S(=O)(=O)NC(=O)NC2CCCCC2)cc1` registered a double positive events in assay [1] of 60.4%. Besides, the vesicle binding response in [1] is 155% (inactive). Moreover, the inhibition in [2] was -10.5% (inactive); in assay [6], 3.88% (inactive); in [10] it was 8% (inactive). Further, the superoxide response (% of plate) in assay [3] was 114% (inactive). The aptamer binding inhibition in [4] was 4% (inactive). Moreover, the response in assay [5] is -18.8% (inactive); in assay [7], -2.06% (inactive). The binding (% of control) in [8] is 101% (inactive). Also, the efflux inhibition (fraction of control) in [9] is -0.28 (inactive). In addition, in assay [11], the differentiation response was -10.4% (inactive).

Turning to `COC1CCCCC1Nc1ccc(C)c(C)c1` (centres undefined), in assay [1], the double positive events turned out to be 59.5%. In addition, the vesicle binding response in [1] was 262% (inactive). Besides, the inhibition was -1.79% (inactive) in [2], -5.05% (inactive) in [6] and 5% (inactive) in [10]. Further, the superoxide response (% of plate) in assay [3] is 100% (inactive). Further, the aptamer binding inhibition in [4] is 5% (inactive). Moreover, the response in [5] is 6.1% (inactive); in assay [7] it was 0.08% (inactive). The binding (% of control) in assay [8] is 94.7% (inactive). Besides, the efflux inhibition (fraction of control) in [9] was 0.05 (inactive). The differentiation response in [11] is -12% (inactive).

`CCCCC[C@H](O)/C=C/[C@@H]1[C@@H](C/C=C\CCCC(=O)O)[C@@H](O)C[C@H]1O` gave a double positive events in assay [1] of 60.4%. In addition, the vesicle binding response in assay [1] was 106% (inactive). The inhibition in [2] was -49.3% (inactive); in assay [6], -12.4% (inactive); in [10], 1% (inactive). Also, the superoxide response (% of plate) in [3] was 96.5% (inactive). The aptamer binding inhibition in [4] was 1% (inactive). The response in assay [5] is -3.9% (inactive); in assay [7], -1.19% (inactive). Besides, the binding (% of control) in assay [8] was 98.8% (inactive). Besides, the efflux inhibition (fraction of control) in assay [9] was 0.045 (inactive). Moreover, in assay [11], the differentiation response is -11.9% (inactive).

`CCOC(=O)C1C(=O)CC(C)(O)C(C(=O)OCC)C1/C=C/c1ccccc1` (centres undefined) yielded a double positive events in [1] of 61.6%. Moreover, the vesicle binding response in assay [1] is 115% (inactive). In addition, the inhibition in assay [2] is 2.93% (inactive); in [6] it was 1.5% (inactive); in assay [10], -11% (inactive). Also, the superoxide response (% of plate) in assay [3] is 96.1% (inactive). For the same compound, the aptamer binding inhibition in [4] is 2% (inactive). Moreover, the values for the response in [5] and in assay [7] were 4.95% (inactive) and -0.5% (inactive), respectively. Moreover, in assay [8], the binding (% of control) was 102% (inactive). Further, the efflux inhibition (fraction of control) in assay [9] is -0.07 (inactive). In assay [11], the differentiation response was -10.4% (inactive).
